# Measured values taken from the supplement of paper PMC11417369.
# Over roughly 25,000 sequences, “ln(normalized median fluorescence intensity)” has its median near 9.7; the highest 2% begin near 11. The entries come from a sample that favours the highest values as a whole.
# System: PfAP2-HC AP2 domain (GST-tagged)
# Assay: gcPBM binding intensity (ln(normalized median fluorescence intensity)); higher = stronger DNA binding
# How it was run: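 GST-fused DNA-binding domains of P. falciparum, expressed in E. coli, were applied at about 25 μg on average for 1 h to an Agilent 4 × 180k array of primer-extended double-stranded 36-bp intergenic genomic probes and negative controls. Binding intensity is the highest Masliner-normalised natural-log median intensity across replicate spots of either probe orientation, measured with Alexa488 anti-GST antibody and a 488 nm scan.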
row,Sequence,gcPBM binding intensity (ln)
1,TTTATATTAATTTGTGTAAATGCATATGATGAGCAT [XGTACX_negctrl_site254],9.41
2,CAAACACCCAAACACACACACACATACATACATACA [CACACA_site8044],10.7
3,TACAATTTAAAACACACACACAATAATACATATATA [CACACA_site1251],11
4,CATATATAAAAAAACACACACATATTTATATTTATA [CACACA_site6682],10.3
5,AACGAAGCATAAAATGTTATGTATATATATAAATAT [TGCATGCA_negctrl_site304],9.79
6,TATTTAATGTGATACTTATATTATTTTATGATTAAA [GTGCAC_negctrl_site25],9.49
7,ATAAGAAAAAGACACACACACAAAAAAAAAAAAAAA [CACACA_site2828],10.2
8,ATAATCCACAAGCACACACACACACCCATATATATA [CACACA_site1268],10.6
9,CAAGAAACAGTGATACGTACACATATATATATATAT [XGTACX_site3229],9.91
10,ATTAAATACATTAACACACACACAAATATATACATA [CACACA_site2881],10.7
11,AAAATCTATATTAACACACACACAAAAAAAAAAAAA [CACACA_site6738],10.6
12,TAATATCATTTATGGGGTACCTCCTATTCTTATTTA [XGTACX_site1839],9.64
13,TATACAAGTATATAGGTGCATATATAAGTATATATT [GTGCAC_site9994],9.69
14,ACTTGACACCAACACACACACATATATAAAAAAAAA [CACACA_site756],11
15,ACATATAAATATTGTGTGCACACACATAATATATAT,11.3
16,AAAACAAATGCTTAAAGTACTTATTATTTTTCTTTT [XGTACX_site6324],9.57
17,AATAAGCTCACGTGTCGTACATTTTTTAAAACAACC [XGTACX_site4707],9.78
18,AATATTCATATGCAGGTGCATTAATTTTTATTAATT,9.65

row,Sequence,gcPBM binding intensity (ln)
1,TGATAATAAGCATACACACACACACTAAAAAAAAAA [CACACA_site6478],10.9
2,AAAATAAAATAAAATACACACATACATACATACAAA [CACACA_site5366],10.2
3,GATACAAAATGGGGAACACACACATATATATATATA [CACACA_site9278],10.8
4,AAATAAATGAAACACACACACACAAAAAAAAAAAAC [CACACA_site2625],10.9
5,TACTTTTTTCCTATTATGTTTCTTATTTTTATAAAT [XGTACX_negctrl_site561],9.78
6,GAGTTTTAATGTAATAGTACTTTAATTATTATATAT [XGTACX_site4527],9.7
7,GTGTACAGACACAAAATATATACATATATATATATA [CACACA_negctrl_site1796],9.51
8,TTATCATTTTAATGGTGTACTCAATAAAAACTTTAA [XGTACX_site4595],9.13
9,TAAAGGCAAACAAACACACACACATATATACCTATA [CACACA_site7078],10.6
10,TTTATTAATAAACACACACACACACCCAAAATAAAA [CACACA_site7966],11
11,AAAAATTCCAGACACACACACACATATAAATAAATA [CACACA_site1232],11.1
12,TAGACTCCCAGACACACACACACACCCATATAATAT [CACACA_site593],10.5
13,CAGCTCTTAAGAATTACACACATATACACATATATA [CACACA_site7524],9.95
14,ACAGTATATTAAAAAATACACACGTATTATATCTAC [CACACA_site2640],9.83
15,AAAAATTAAATAAATTTACACACTAATAATTACATA [CACACA_site8260],9.63
16,TTTGTTTGTAAAATGTTGCACTTTCTTTTGCTGATA,9.66
17,ATTAAATACATTAACACACACACAAATAAATACATA [CACACA_site5583],10.4
